Inhibition data for 94 compounds are collected here from PubChem BioAssay AID463195 (Sanford-Burnham Center for Chemical Genomics, 2010).

Structures are written as SMILES. Among all 330,000 compounds or so, about 4,600 (1.4%) were called active. Shown is part of a subset that was picked to be rich in actives. Values without a mark were called inactive.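 The calls were made as follows: active = inhibition of 40% or more at the single tested concentration; inactive = the rest.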

By inhibition is commonly meant the relative decrease from the control value, in per cent.

The nature of this experiment: wild-type TIM10 yeast growth inhibition – luminescence, uHTS, counter-screen for tim10-1 yeast inhibitor project, primary screen (AID 463195).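 Also: wild-type TIM10 isogenic control strain grown at permissive 25 °C; 0% = DMSO yeast wells and 100% = minimal medium wells without yeast.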 Particulars: S. cerevisiae TIM10 strain growth, BacTiter-Glo luminescence, 24 h; at 10 µM; stronger effect = higher value.
Consider `Cc1cccc(NC(=S)NCCN(C2CCCCC2)C2CCCC2)c1`, for which the inhibition is 11.8%.

For `Cc1ccc(-c2ccnc3nc(Sc4ncc(C(F)(F)F)cc4Cl)nn23)cc1`, the inhibition is 42.2% (active).

Regarding `Cc1ccc(NC(=O)c2cccs2)cc1S(=O)(=O)N(C)C`, the inhibition was 46.1% (active).

On to `Fc1cccc(Cl)c1CSc1ccc(-c2ccco2)nn1`, for which the inhibition is 46.6% (active).

For `CCCCc1cc2c(s1)CCCC/C2=N/O`, the inhibition was 22.6%.

As to `Cc1ccc(-c2noc(CSc3nnc(-c4cccs4)n3C)n2)cc1`, the inhibition is 12.3%.

Regarding `COc1ccc2oc(=O)cc(CN3CCOCC3)c2c1`, the inhibition is -8.83%.

As to `O=c1oc(-c2ccccc2NS(=O)(=O)c2ccc(Cl)cc2)nc2ccccc12`, the inhibition is 59.4% (active).

`Cc1ccc(C(C)C)c(OCc2nnc(SCC(=O)Nc3nccs3)n2C)c1`: the inhibition was -14%.

As to `COC(=O)c1cccc(N2C(=O)C3C4C=CC(CC4)C3C2=O)c1` (centres undefined), the inhibition was -2.62%.

On to `Cc1cc(Nc2ccccc2)n(C(=O)c2ccc(N)cc2)n1`, for which the inhibition was 57.7% (active).

Regarding `C=C(C)COc1ccc(-c2n[nH]c(C)c2-c2ccccc2)c(O)c1`, the inhibition is 45.6% (active).

In the case of `COC(C[C@@H]1O[C@@H]1C(=O)[C@@H](C)OCc1ccccc1)OC`, the inhibition was 3.69%.

For the compound `O=C(/C=C/c1ccc(Cl)cc1Cl)c1cccnc1`, the inhibition is 8.99%.

With `c1ccc(-c2cn3c(n2)CCc2ccc4cccnc4c2-3)cc1`, the inhibition is 43.3% (active).

In the case of `CC(C)c1ccc2c(c1)c(SC(C)(C)C)c(CC(C)(C)C(=O)O)n2Cc1ccc(Cl)cc1`, the inhibition is 3.33%.

Regarding `CCN(Cc1ccccc1)S(=O)(=O)c1cc2c3c(c1)CCN3C(=O)CC2`, the inhibition was -18.1%.

On to `O=C(/C=C/c1ccc(Cl)c([N+](=O)[O-])c1)c1cccnc1`, for which the inhibition was 73.9% (active).

Regarding `COc1ccc(-n2cnc3cc(NCc4ccco4)ccc32)cc1`, the inhibition is 35.3%.

Turning to `C/C(=N\Nc1ccc([N+](=O)[O-])cc1)c1ccc(-n2nncc2C(C)(C)C)cc1`, the inhibition was 8.53%.

In the case of `O=[N+]([O-])c1ccc2nc(-c3ccccn3)[nH]c2c1`, the inhibition is 13.4%.

Take `CCC(C)N(C(=O)Cn1nc(C)c([N+](=O)[O-])c1C)C1CCS(=O)(=O)C1` (centres undefined): the inhibition is 2.63%.

Regarding `N/C(Cc1ccc([N+](=O)[O-])cc1)=N\OC(=O)COc1ccc2ccccc2c1`, the inhibition is 44.4% (active).

Take `CC(C)(C)OC(=O)C[C@@H]1C/C=C\C[C@@H](CC(=O)NCCO)C(=O)N[C@H](Cc2c[nH]c3ccccc23)COC1=O`: the inhibition was -3.29%.

With `COc1ccc(NC(=O)CC2C(=O)NC3CCCCC3N2C(=O)c2ccc(F)cc2)cc1` (centres undefined), the inhibition is -3.23%.

Take `CCC1C/C(=C/c2cccs2)C(=O)/C(=C/c2cccs2)C1` (centres undefined): the inhibition was 8.85%.

Turning to `O=C(N/N=C/c1ccc(O)c(O)c1)C1c2ccccc2Oc2ccccc21`, the inhibition was -9.32%.

With `Cc1cccc(NC(=S)NC23CN4CN(CN(C4)C2)C3)c1`, the inhibition is -11.6%.

With `COc1ccc(NC(=O)C/C(C)=N/NC(=O)c2cnccn2)cc1Cl`, the inhibition is 3.17%.

Consider `CCc1ccc2nc(N(CCCN(C)C)C(=O)c3ccc4c(c3)OCCO4)sc2c1`, for which the inhibition was 13.5%.

With `O=C(CCC1CCCN(C(=O)c2ccc(F)c(F)c2)C1)N1CCN(c2ccccn2)CC1` (centres undefined), the inhibition is 13.4%.

Consider `COc1ccc(NC(=O)c2ccc(C#CC(C)(C)O)cc2)cc1`, for which the inhibition was 12%.

As to `O=C1OC[C@@H]2CCCN2C(=O)[C@H](CC(=O)N(CCO)Cc2ccccc2)C/C=C\CC[C@@H]1Cc1ccc(F)cc1`, the inhibition was 1.13%.

Take `OC(c1ccccc1)C(CN1CCOCC1)c1ccccc1` (centres undefined): the inhibition was 3.43%.

Consider `Cc1nn(C(=O)c2ccoc2C)c(N)c1-c1ccccc1`, for which the inhibition is -12.3%.

For the compound `COc1ccc(O)c(C(=O)c2cnc3c(c2)c(-c2ccc(F)cc2)c(C#N)c(=O)n3C)c1`, the inhibition was 40.2% (active).

As for `C=CCN(C(=O)Cn1ncc2c1-c1cc(C)ccc1OC2)c1ccccc1`, the inhibition is 16.6%.

As to `CC1=CC=CN2C1=NC(=O)CC2(C)C(=O)N(CC(=O)NC1CCCC1)c1ccccc1C` (centres undefined), the inhibition was -13.9%.

As for `CC(C)NS(=O)(=O)c1ccc(CCC(=O)N2CCOCC2)cc1`, the inhibition is -1.05%.

`CCN(/N=C/c1ccccc1)c1cc(=O)n(C)c(=O)[nH]1`: the inhibition is 19.2%.

Regarding `CC(=O)Cc1nsc(NC(=O)c2ccc(COc3ccc(C)cc3)o2)n1`, the inhibition was 20.8%.

Consider `O=C(NCc1ccc(Cl)cc1)NCc1ccc(Cl)cc1`, for which the inhibition was -12.6%.

As for `O=C(CSc1ccc(-c2ccc(Br)cc2)nn1)NCC1CCCO1` (centres undefined), the inhibition was 15.2%.

For the compound `O=C(NCc1cccnc1)c1cn(-c2ccccc2)nc1-c1cccs1`, the inhibition was 2.96%.

In the case of `O=C(/C=C/Nc1ccccc1)c1cnc(-c2ccccc2)s1`, the inhibition was 3.58%.

On to `Cc1cc(C)cc(NC(=O)C(OC(=O)c2ccc(O)cc2)c2ccccc2)c1` (centres undefined), for which the inhibition is 9.95%.

Regarding `O=C(NCc1ccccc1Cl)C1CCCO1` (centres undefined), the inhibition is 12.6%.

Consider `O=C(Nc1ccc(Br)cn1)c1ccc([N+](=O)[O-])o1`, for which the inhibition was 57.3% (active).

For the compound `CC(C)Oc1ccc(S(=O)(=O)N2CCOCC2)cc1NC(=O)C1CCCC1`, the inhibition is 3%.

Regarding `CC1CCCN(c2ccc(C(=O)NCCc3ccccc3)cn2)C1` (centres undefined), the inhibition is 20.8%.

For the compound `COc1cccc(CNc2nc(C(F)(F)F)nc3ccccc23)c1`, the inhibition was 44.2% (active).

As for `O=C(NCc1ccco1)c1ccc(Cn2c(=O)c3sccc3n(Cc3ccc(F)cc3)c2=O)cc1`, the inhibition was 2.56%.

In the case of `CN(C)C(=O)CCc1ccc2c3c([nH]c2c1)[C@]1(CCc2ccccc2)[C@@H](C(=O)N2CCCCC2)C[C@H](CC(=O)NCCC2=CCCCC2)C(=O)N1CC3`, the inhibition was -1.38%.

With `CCN(C[C@H]1N[C@@](CC)(C(=O)OC)[C@H]2C(=O)N(Cc3ccccc3)C(=O)[C@@H]12)S(=O)(=O)c1ccc(C(F)(F)F)cc1`, the inhibition is 12.3%.

For the compound `COC(=O)c1sccc1NC(=O)COc1ccc(Cl)cc1`, the inhibition is 12.6%.

Regarding `Cn1c(Nc2ccccc2)cc(=O)n(C)c1=O`, the inhibition is 0.045%.

`COc1ccc(NC(=O)/C(Cl)=C(/Cl)S(=O)Cc2ccc(C)cc2)cn1` (centres undefined): the inhibition was 57.6% (active).

For `Cc1cc(/C=C(/C#N)C(=O)Nc2ccc(Cl)cc2)c(C)n1-c1cccnc1`, the inhibition was -8.09%.

In the case of `Cc1ccc(NC(=O)c2cc(-c3ccccc3O)n[nH]2)cc1C`, the inhibition is 0.905%.

Regarding `COc1ccc(S(=O)(=O)N(CC(=O)N/N=C/c2ccc(C(=O)O)cc2)Cc2ccccc2)cc1OC`, the inhibition is -21.2%.

As for `Cc1cc(-c2nnc(SCC(=O)Nc3ccc(S(N)(=O)=O)cc3)n2N)n[nH]1`, the inhibition was -1.79%.

For the compound `O=C(CNC(=O)c1cccs1)N/N=C/c1cccc(Br)c1`, the inhibition was 18.4%.

`Oc1ccccc1C1=NN(c2ccccc2)C(c2ccccc2)C1` (centres undefined): the inhibition was 49% (active).

Turning to `Cc1cc(C)c(C)c(S(=O)(=O)Nc2ccc(O)cc2)c1C`, the inhibition is 11.4%.

Take `CCOc1ccc(S(=O)(=O)NCCC(=O)N2CCCCCCC2)cc1`: the inhibition is -3.91%.

For the compound `Cc1cc(C)cc(NC(=O)Cn2cnc3c(nnn3Cc3ccc(F)cc3)c2=O)c1`, the inhibition was -9.34%.

With `COC(=O)Cc1c(O)ccn(Cc2cccc(C(F)(F)F)c2)c1=O`, the inhibition is 11.1%.

Take `Nn1cnnc1N/N=C/c1cc([N+](=O)[O-])c(Cl)cc1Cl`: the inhibition was -10.5%.

In the case of `CCN(CC)CCN(C(=O)c1cc(Cl)sc1Cl)c1nc2cc3c(cc2s1)OCO3`, the inhibition is 23.3%.

Consider `CCc1sc(C(=O)N2CCN(CC(=O)Nc3cccc(F)c3)CC2)cc1C`, for which the inhibition is 60.2% (active).

In the case of `Cc1cc(C)c(S(=O)(=O)N2CCC(C(=O)OCc3c(C)noc3C)CC2)c(C)c1`, the inhibition was 8.76%.

Regarding `C=CCn1c2ccccc2c2nnc(SCc3[nH]c(=O)[nH]c3C(=O)CCCCC(=O)OCC)nc21`, the inhibition is 2.76%.

Turning to `C=CC[C@H](CC(=O)N(CCO)Cc1ccccc1)C(=O)N[C@@H](COC(=O)[C@@H](CC=C)Cc1ccc(F)cc1)Cc1ccccc1`, the inhibition was 5.57%.

In the case of `CC(=O)Nc1ccc(Nc2c([N+](=O)[O-])cc(S(C)(=O)=O)cc2[N+](=O)[O-])cc1`, the inhibition was -6.6%.

With `CCc1ccc(S(=O)(=O)N/N=C\c2ccc([N+](=O)[O-])o2)cc1`, the inhibition is 14.1%.

As to `CC(=O)N1CCN(CC(=O)Nc2ccc(C)c(F)c2)CC1`, the inhibition was -1.66%.

Turning to `COc1ccc(C(=O)NC(C)c2nccs2)cc1OC1CCN(C(C)C)CC1` (centres undefined), the inhibition is -15%.

As for `COc1ccc(OCc2cc(C(=O)N3CCCC3)no2)c2ccccc12`, the inhibition was -11.8%.

On to `Cc1ccc(C(=O)COc2cccc(NC(=O)c3ccco3)c2)cc1`, for which the inhibition was 54% (active).

On to `O=C1OCCN1C(=O)[C@H]1[C@H](c2ccc(F)cc2)C(c2ccccc2)=NN1c1ccc(Br)cc1`, for which the inhibition was 16.8%.

Consider `Cc1ccc(CNC(=O)c2cccc3c2C(=O)c2ccc(N4CCC(C)CC4)cc2S3(=O)=O)cc1`, for which the inhibition is 4.75%.

As to `CC(=O)c1ccc(NC(=S)N(Cc2ccccc2)C(C)C2CC2)cc1` (centres undefined), the inhibition is 12.5%.

With `COc1ccc(C(=O)Nc2ccc(-n3nncc3C(C)(C)C)cc2)cc1`, the inhibition was 53.1% (active).

For the compound `CCOc1c(OC)cccc1C(=O)NCC1(c2ccccc2)CCCC1`, the inhibition is 27.6%.

Turning to `O=C(Nc1cccc(NC(=O)N2CCN(c3ccccc3)CC2)c1)N1CCN(c2ccccc2)CC1`, the inhibition was -4.11%.

`COc1ccc(CCNCC(O)Cn2ccc3ccccc32)cc1OC` (centres undefined): the inhibition is -8.76%.

`O=C(COC(=O)C1CCCCC1)Nc1ccc([N+](=O)[O-])cc1`: the inhibition was 30.8%.

`Cc1onc(C(=O)Nc2ccc3c(c2)OCO3)c1[N+](=O)[O-]`: the inhibition was -7.9%.

Regarding `CC1(c2ccccc2)NC(=O)N(CC(=O)N2CC(=O)Nc3ccccc32)C1=O` (centres undefined), the inhibition was -7.18%.

`COc1ccc(CNC(=O)/C(C#N)=C/c2cccc(OC)c2OC)cc1`: the inhibition is 70.4% (active).

On to `Cc1c(CNCCc2ccccc2)c(C(=O)O)c(C)n1-c1ccccc1`, for which the inhibition is -4.69%.

For the compound `CCN(C(=O)COC(=O)CCOc1cccc(C)c1)c1c(N)n(Cc2ccccc2)c(=O)[nH]c1=O`, the inhibition is -2.83%.

In the case of `Cc1ccccc1C(=O)NC(=S)Nc1ccc(N2CCN(C(=O)c3ccccc3)CC2)cc1`, the inhibition was -9.29%.

For `Cc1cc(C)c(CN2CCN(C(=O)Cn3ccc(NC(=O)OCc4ccccc4)nc3=O)CC2)c(C)c1`, the inhibition is 14.5%.
